{"source": "PubChem BioAssay (Tox21)", "key": {"[1]": {"biological_target": "Cytochrome P450 2C9 (Homo sapiens) (UniProt P11712)", "sequence (P11712 whole entry, looked up)": "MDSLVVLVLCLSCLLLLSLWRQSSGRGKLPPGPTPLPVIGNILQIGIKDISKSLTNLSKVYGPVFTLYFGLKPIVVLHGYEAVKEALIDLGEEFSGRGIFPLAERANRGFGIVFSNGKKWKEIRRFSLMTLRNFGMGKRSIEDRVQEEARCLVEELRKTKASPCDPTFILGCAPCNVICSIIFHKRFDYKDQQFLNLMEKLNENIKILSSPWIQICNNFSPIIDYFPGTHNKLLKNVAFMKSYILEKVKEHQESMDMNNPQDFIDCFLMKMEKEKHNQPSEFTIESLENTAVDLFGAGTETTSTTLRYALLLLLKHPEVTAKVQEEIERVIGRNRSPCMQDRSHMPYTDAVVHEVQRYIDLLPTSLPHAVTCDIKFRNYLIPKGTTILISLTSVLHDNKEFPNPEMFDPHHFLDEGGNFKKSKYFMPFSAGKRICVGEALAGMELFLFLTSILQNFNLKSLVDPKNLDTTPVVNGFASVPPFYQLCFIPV", "test": "Cytochrome P450 Family 2 Subfamily C Member 9 (CYP2C9) small molecule antagonists: luciferase reporter qHTS assay (AID 1671198)", "conditions": "P450-Glo CYP2C9 enzyme assay, luciferin luminescence; series mostly up to 115 µM", "summary_of_the_method": "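CYP2C9 activity was measured with a P450-Glo proluciferin substrate. Enzyme–substrate mix was held with compound for 10 min at room temperature, then NADPH regeneration solution was added for 1 h at 37C. Luciferin product was read as luminescence.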"}, "[2]": {"biological_target": "Cytochrome P450 1A2 (Homo sapiens) (UniProt P05177)", "sequence (P05177 whole entry, looked up)": "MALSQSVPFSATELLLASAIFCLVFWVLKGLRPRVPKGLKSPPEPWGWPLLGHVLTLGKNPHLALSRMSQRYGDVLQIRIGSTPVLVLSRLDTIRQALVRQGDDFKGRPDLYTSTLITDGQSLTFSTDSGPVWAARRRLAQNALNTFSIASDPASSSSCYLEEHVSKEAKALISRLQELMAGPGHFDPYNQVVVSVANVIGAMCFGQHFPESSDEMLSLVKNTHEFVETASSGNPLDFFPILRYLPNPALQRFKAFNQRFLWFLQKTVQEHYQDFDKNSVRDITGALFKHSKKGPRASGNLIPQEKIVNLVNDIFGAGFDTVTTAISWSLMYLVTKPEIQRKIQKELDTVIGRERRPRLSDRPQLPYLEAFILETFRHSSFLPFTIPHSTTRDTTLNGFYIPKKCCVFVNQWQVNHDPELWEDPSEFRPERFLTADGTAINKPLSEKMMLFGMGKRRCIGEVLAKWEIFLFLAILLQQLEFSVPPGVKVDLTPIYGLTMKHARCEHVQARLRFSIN", "test": "Cytochrome P450 Family 1 Subfamily A Member 2 (CYP1A2) small molecule antagonists: luciferase reporter qHTS assay (AID 1671199)", "conditions": "P450-Glo CYP1A2 enzyme, luciferin luminescence, 1 h; series mostly up to 53 µM", "summary_of_the_method": "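Quantitative high-throughput format using the P450-Glo CYP1A2 system. Reaction initiated by NADPH regeneration solution, 1 h at room temperature, then stopped with detection reagent; luminescence measured 20 min later.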"}, "[3]": {"biological_target": "Voltage-gated inwardly rectifying potassium channel KCNH2 (Homo sapiens) (UniProt Q12809)", "sequence (Q12809 whole entry, looked up)": "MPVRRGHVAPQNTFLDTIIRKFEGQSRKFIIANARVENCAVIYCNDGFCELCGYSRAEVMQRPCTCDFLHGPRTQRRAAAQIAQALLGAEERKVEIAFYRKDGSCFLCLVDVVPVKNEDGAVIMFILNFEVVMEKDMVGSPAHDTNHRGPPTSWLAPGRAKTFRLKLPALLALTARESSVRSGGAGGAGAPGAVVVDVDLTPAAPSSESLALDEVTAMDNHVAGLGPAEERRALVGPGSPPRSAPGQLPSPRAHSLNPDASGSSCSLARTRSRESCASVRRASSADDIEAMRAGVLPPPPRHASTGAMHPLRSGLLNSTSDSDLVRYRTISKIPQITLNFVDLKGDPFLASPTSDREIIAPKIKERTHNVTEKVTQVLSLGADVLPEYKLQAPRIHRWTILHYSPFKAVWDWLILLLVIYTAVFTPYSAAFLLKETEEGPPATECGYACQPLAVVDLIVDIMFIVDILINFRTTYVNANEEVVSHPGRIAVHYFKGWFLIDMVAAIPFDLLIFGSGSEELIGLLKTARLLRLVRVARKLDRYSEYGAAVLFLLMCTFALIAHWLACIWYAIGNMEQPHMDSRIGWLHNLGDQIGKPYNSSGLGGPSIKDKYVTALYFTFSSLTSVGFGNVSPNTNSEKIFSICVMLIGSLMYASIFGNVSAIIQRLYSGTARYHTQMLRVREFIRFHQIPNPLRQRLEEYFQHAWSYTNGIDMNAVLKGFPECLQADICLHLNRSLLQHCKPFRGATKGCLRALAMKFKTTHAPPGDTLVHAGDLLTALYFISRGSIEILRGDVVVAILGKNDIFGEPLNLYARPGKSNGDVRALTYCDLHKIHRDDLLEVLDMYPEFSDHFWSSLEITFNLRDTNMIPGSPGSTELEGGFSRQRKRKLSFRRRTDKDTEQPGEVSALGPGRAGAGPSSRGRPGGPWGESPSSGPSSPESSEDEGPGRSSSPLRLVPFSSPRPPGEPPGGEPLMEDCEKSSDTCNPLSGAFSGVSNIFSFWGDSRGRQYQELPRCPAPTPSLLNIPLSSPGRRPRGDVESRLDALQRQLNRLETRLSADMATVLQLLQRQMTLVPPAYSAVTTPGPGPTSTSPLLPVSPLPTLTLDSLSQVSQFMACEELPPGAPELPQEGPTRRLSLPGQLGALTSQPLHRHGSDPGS", "test": "Human Ether-a-go-go-Related Gene (hERG) channel small molecule antagonists: fluorescence cell-based qHTS assay (AID 1671200);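 for activity change, negative = inhibition: hERG-expressing U2OS cells given a thallium stimulus after FluxOR II dye loading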", "conditions": "hERG-U2OS cells, FluxOR thallium flux fluorescence; series mostly up to 76.8 µM", "summary_of_the_method": "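Quantitative HTS in hERG-U2OS cells: thallium entry through the channel reports activity, read as continuous 480/540 nm fluorescence over 2 min after stimulus addition.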"}}, "note": "Results filed as inconclusive are left out. Entries that show only a call come without a potency. A number with no mark means an inactive call. Active and inactive are the calls of the source. Calls come from the whole dose curve; as a rule, active = well fitted curve in the direction sought with a large enough effect in the repeat runs; inconclusive = weak or mixed curves; inactive = no such curve, though single readings can be large; an effect the other way counts as inactive or inconclusive. Note: nearly all actives have a fitted effect of over 50% in size. Potency is the fitted concentration of half-maximal effect."}
{"smiles": "CCN(CC)CCOC(=O)C(c1ccccc1)C1CCCCC1", "note": "(stereo not given)", "values": [{"measurement": "Potency", "setting": "[1]", "result": "inactive"}, {"measurement": "Potency", "setting": "[2]", "result": "3.63 µM (active)"}, {"measurement": "Potency", "setting": "[3]", "result": "6.01 µM (active)"}]}
{"smiles": "CCCCc1nc2cccnc2n1Cc1ccc(-c2ccccc2-c2nnn[nH]2)cc1", "values": [{"measurement": "Potency", "setting": "[1]", "result": "0.356 µM (active)"}, {"measurement": "Potency", "setting": "[2]", "result": "44.8 µM (active)"}, {"measurement": "Potency", "setting": "[3]", "result": "inactive"}]}
{"smiles": "Cc1[nH]c(C)c(Cl)c(=O)c1Cl", "values": [{"measurement": "activity change, negative = inhibition", "setting": "[1]", "result": "23.2% [at 23.6 µM]"}, {"measurement": "Potency", "setting": "[2]", "result": "inactive"}, {"measurement": "activity change, negative = inhibition", "setting": "[3]", "result": "-0.502% [at 15.8 µM]"}]}
{"smiles": "CNCCCN1c2ccccc2CCc2ccccc21", "values": [{"measurement": "Potency", "setting": "[1]", "result": "inactive"}, {"measurement": "Potency", "setting": "[2]", "result": "inactive"}]}
{"smiles": "CC1(c2ccccc2)OC(C(=O)O)=CC1=O", "note": "(stereo not given)", "values": [{"measurement": "Potency", "setting": "[1]", "result": "inactive"}, {"measurement": "Potency", "setting": "[2]", "result": "inactive"}, {"measurement": "Potency", "setting": "[3]", "result": "inactive"}]}
{"smiles": "O=C1[C@H]2CCCC[C@H]2C(=O)N1CCCCN1CCN(c2nsc3ccccc23)CC1", "values": [{"measurement": "Potency", "setting": "[1]", "result": "inactive"}, {"measurement": "Potency", "setting": "[2]", "result": "inactive"}, {"measurement": "Potency", "setting": "[3]", "result": "8.49 µM (active)"}]}
{"smiles": "CCCCCCCCO[C@@H]1O[C@H](CO)[C@@H](O)[C@H](O)[C@H]1O", "values": [{"measurement": "Potency", "setting": "[1]", "result": "inactive"}, {"measurement": "Potency", "setting": "[2]", "result": "inactive"}, {"measurement": "Potency", "setting": "[3]", "result": "inactive"}]}
{"smiles": "CCCOC(C(=O)OC1CCN(C)CC1)(c1ccccc1)c1ccccc1", "values": [{"measurement": "Potency", "setting": "[1]", "result": "inactive"}, {"measurement": "Potency", "setting": "[2]", "result": "inactive"}]}
{"smiles": "COc1cc2nc(Cl)nc(N)c2cc1OC", "values": [{"measurement": "Potency", "setting": "[1]", "result": "inactive"}, {"measurement": "Potency", "setting": "[2]", "result": "2.75 µM (active)"}, {"measurement": "Potency", "setting": "[3]", "result": "inactive"}]}
{"smiles": "CCN(CC)c1ccc(C(=C2C=CC(=[N+](CC)CC)C=C2)c2cc(S(=O)(=O)O)ccc2S(=O)(=O)[O-])cc1", "values": [{"measurement": "Potency", "setting": "[1]", "result": "15.5 µM (active)"}, {"measurement": "Potency", "setting": "[2]", "result": "17.4 µM (active)"}, {"measurement": "Potency", "setting": "[3]", "result": "inactive"}]}
{"smiles": "Nc1ccc(S(=O)(=O)Nc2ccccc2)cc1", "values": [{"measurement": "Potency", "setting": "[1]", "result": "inactive"}, {"measurement": "Potency", "setting": "[2]", "result": "inactive"}, {"measurement": "Potency", "setting": "[3]", "result": "inactive"}]}
{"smiles": "COC(=O)C1=C(C)NC(COC(N)=O)=C(C(=O)OC(C)C)C1c1cccc(Cl)c1Cl", "note": "(stereo not given)", "values": [{"measurement": "Potency", "setting": "[1]", "result": "8.71 µM (active)"}]}
{"smiles": "O=C(NCCO[N+](=O)[O-])c1cccnc1", "values": [{"measurement": "Potency", "setting": "[1]", "result": "inactive"}, {"measurement": "Potency", "setting": "[2]", "result": "inactive"}, {"measurement": "Potency", "setting": "[3]", "result": "inactive"}]}
